# Experimental data taken from the supplement of paper PMC3334620.
# Over roughly 33,000 sequences, “E-score (-0.5 to 0.5)” has its median near -0.012; the highest 2% begin near 0.29. The sample as a whole holds a higher share of the highest values than the screen did.
# Molecular target: T1, Ybr033w (UniProt P38073)
# T1 sequence: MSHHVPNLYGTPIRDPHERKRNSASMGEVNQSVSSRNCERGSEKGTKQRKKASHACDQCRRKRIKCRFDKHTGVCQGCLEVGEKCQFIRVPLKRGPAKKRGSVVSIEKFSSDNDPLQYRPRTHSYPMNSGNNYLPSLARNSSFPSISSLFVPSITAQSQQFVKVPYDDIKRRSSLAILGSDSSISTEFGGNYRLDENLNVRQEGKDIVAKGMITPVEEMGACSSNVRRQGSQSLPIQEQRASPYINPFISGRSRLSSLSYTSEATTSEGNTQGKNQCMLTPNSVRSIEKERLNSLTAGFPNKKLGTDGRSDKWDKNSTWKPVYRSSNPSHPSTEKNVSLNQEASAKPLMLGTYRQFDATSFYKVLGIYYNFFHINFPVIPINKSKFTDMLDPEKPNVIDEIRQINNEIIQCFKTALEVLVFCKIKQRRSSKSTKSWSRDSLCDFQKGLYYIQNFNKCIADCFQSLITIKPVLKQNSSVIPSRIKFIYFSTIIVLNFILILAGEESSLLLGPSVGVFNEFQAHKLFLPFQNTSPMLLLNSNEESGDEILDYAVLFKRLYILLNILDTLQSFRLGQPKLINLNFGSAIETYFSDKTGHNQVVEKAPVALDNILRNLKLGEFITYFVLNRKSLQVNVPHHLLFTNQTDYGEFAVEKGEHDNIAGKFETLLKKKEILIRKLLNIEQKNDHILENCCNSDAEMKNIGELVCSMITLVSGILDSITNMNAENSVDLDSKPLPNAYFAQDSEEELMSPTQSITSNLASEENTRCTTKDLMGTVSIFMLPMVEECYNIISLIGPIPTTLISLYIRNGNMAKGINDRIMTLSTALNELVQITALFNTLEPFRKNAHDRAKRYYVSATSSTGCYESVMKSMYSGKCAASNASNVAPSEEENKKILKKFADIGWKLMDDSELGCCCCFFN
# Test: PBM E-score (8-mer binding enrichment) (E-score (-0.5 to 0.5)); higher = stronger / more preferred TF binding
# Settings: protein concentration: 200 nM; construct: GST-full length
# Procedure: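 Universal 'all 10-mer' protein binding microarrays (Agilent AMADID 015681) probed with GST-tagged S. cerevisiae TFs (full-length or DBD) made by in vitro transcription/translation (PURExpress), about 100-200 nM. Bound TF was detected with fluorescent anti-GST. Each ungapped 8-mer (which stands for itself and its reverse complement) is scored by the PBM enrichment score (E-score), a modified Wilcoxon-Mann-Whitney statistic from -0.5 to +0.5, computed with the Universal PBM Analysis Suite. Scale: above 0.35 generally sequence-specific binding.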
row,Sequence,PBM E-score
1,AAGCGCAT,-0.0621
2,GAGGAAAA,0.199
3,ATAGGTAG,0.0525
4,TGCTACAA,0.161
5,AAATGTTA,0.149
6,AGGAAATA,0.298
7,ATAGTAAT,0.346
8,AATTTAAC,0.245
9,AGATTTTA,0.109
10,CATTCTAA,0.165
11,CTTGTAGA,-0.145
12,ATAGCCAT,0.0973
13,ATCCCAAC,0.079
14,GTTATTAA,0.229
15,TTCTAGAA,0.102
16,GACCGGTC,-0.181
17,CCGTCGAG,0.102
18,GAATAACC,0.113
19,AAGAAGAT,0.205
20,TTGGGAAA,0.294
21,GTCTGAGA,-0.163
22,CAGGAAAA,0.387
23,AAGGAAAC,0.0412
24,CGTCTGTA,-0.11
25,CACCGCTA,-0.0953

row,Sequence,PBM E-score
1,ATCGTTTA,0.307
2,GCAATTTA,0.307
3,AGCCCTCG,-0.314
4,GGCGTGAC,-0.141
5,ACTAGATC,-0.0476
6,CATTTCAA,0.242
7,GAGCTCAC,-0.27
8,AAATATCA,0.252
9,ATTAGATA,0.222
10,ACAGGTGA,0.0969
11,TCCCCTCA,-0.098
12,GCCATTTA,-0.0426
13,ATTTTGTG,0.291
14,AAGATATA,0.323
15,CATGATTC,-0.131
16,ATTAAAGA,0.327
17,ATCGAATC,0.0745
18,CAAAAATC,0.236
19,AATAATGT,0.183
20,AGAAGAAC,0.171
21,GTTAAAGA,0.182
22,GAATTTTA,0.295
23,AAAATTTT,0.293
24,ATCATTTC,0.258
25,AAAATATT,0.364

row,Sequence,PBM E-score
1,ATTCTCCG,0.305
2,TCAGAAAA,0.0198
3,GAGCTGCA,-0.284
4,ATTATTAC,0.343
5,AGACTTTG,-0.0453
6,TTGATAAA,0.368
7,ATAATTAG,0.272
8,AATATCGT,0.33
9,CTGTGAGC,-0.0445
10,GCACTTCA,0.0397
11,CGATCTAC,-0.0159
12,CATTAAAC,0.13
13,TATACAAA,0.356
14,GTATGATA,0.234
15,ACTATTAG,0.111
16,ACCTGAAC,-0.219
17,AACGATGG,-0.0425
18,AAATATCT,0.295
19,AGCTGACA,-0.103
20,CGTGGAAA,0.182
21,ATTACTTA,0.35
22,ATTCCGAG,0.242
23,ACCTTCCG,-0.032
24,CATTACGA,0.0351
25,GAAGATAA,0.319

row,Sequence,PBM E-score
1,CAGTTATC,-0.0111
2,AATGCAAA,0.274
3,ATGGGGTG,-0.195
4,GGCTGTCA,-0.0424
5,TAGGCTGA,-0.0515
6,TGTCCACA,0.134
7,AAAAACAA,0.321
8,ACATGTTA,0.289
9,TAGCAATA,0.16
10,TAAACTTA,0.166
11,CGAATTGC,-0.0195
12,AGACAGGA,0.246
13,ATAATATG,0.273
14,ATAATGAA,0.331
15,CCGAAGTC,-0.0348
16,AAAATCTG,0.235
17,AGATTAAG,0.214
18,ACACTCAC,0.0907
19,AGAAATAT,0.299
20,AATTAAGC,0.169
21,CATAAATA,0.169
22,CTCATTAA,0.23
23,AGTCGACT,0.204
24,AATCTACG,-0.0149
25,CATTGATC,0.236

row,Sequence,PBM E-score
1,AAGATTTC,0.169
2,TATTTCAA,0.338
3,TACGACTA,0.0548
4,CTAATAAC,0.216
5,CCACAAAC,0.077
6,ACATCGCT,-0.101
7,AACGCGAT,0.0217
8,AATACAAC,0.271
9,AAATTGTC,0.192
10,GAAGTGAA,0.155
11,AAAATACG,0.171
12,ATTGGTGC,0.0298
13,ACAAAGAC,0.0319
14,GAAGCGCC,-0.0866
15,CGACGTAG,-0.223
16,ATTTTGTA,0.246
17,AGGTGGAC,-0.104
18,AAATAACT,0.294
19,CTGGAAAG,-0.189
20,AATTACAA,0.107
21,TCACTACA,0.243
22,CCTAGATA,-0.0707
23,GGAGAACA,0.026
24,CTAGACCC,-0.194
25,CTTAAAGA,-0.102

row,Sequence,PBM E-score
1,TGGAGAAA,0.133
2,AATAAATC,0.263
3,GCATACTA,0.0596
4,AGCATTCC,-0.043
5,AGCACTCC,-0.0492
6,GAATTCAA,0.177
7,ATATAGGG,-0.00433
8,ATTGAAAT,0.296
9,AGTATAAA,0.266
10,AGTTCTTA,0.171
11,CAAGTCGA,-0.0109
12,TGAAGAAA,0.134
13,AAATAGAT,0.289
14,CAGATAAA,0.194
15,CACTGATC,0.0744
16,CGGCCATA,-0.17
17,ACATGTTG,0.244
18,CTTGAATA,0.155
19,AGCAATGA,0.13
20,ACAGAGTC,-0.176
21,ATAATCCC,0.189
22,AGGAACAC,0.193
23,GATATTTA,0.338
24,ATAGTAAC,0.116
25,ACTATCCG,0.16

row,Sequence,PBM E-score
1,AAGTTGAG,0.0874
2,AGTAGCAC,-0.0755
3,GTTAAGTA,0.113
4,AAATTTGG,0.0261
5,ACTTTTAG,0.0501
6,GCTGAGGA,-0.194
7,CAGGCGGA,0.122
8,AATACTCG,0.22
9,AAATTCAG,0.204
10,GCGTGAAA,0.0243
11,AAATATTT,0.357
12,ATATAATA,0.34
13,AAAATAGT,0.225
14,CCTACTTC,-0.0544
15,CCAGGAAC,-0.103
16,ATTCATCC,0.349
17,AATTAATA,0.429
18,AATAGTAA,0.239
19,CTTTTGGC,-0.0369
20,ATTACTCG,0.132
21,CGTTATGC,0.0079
22,AACTACTC,0.119
